The source of these data is ChEMBL document CHEMBL1961873, “Compounds: GSK PKIS; Assays: Nanosyn kinase panel” (2012).

The target in assay [1] is Casein kinase I isoform gamma-2 (Homo sapiens) (UniProt P78368). As to conditions: at 1 µM.
The target of assay [2] is Casein kinase I isoform gamma-3 (Homo sapiens) (UniProt Q9Y6M4). To be noted: at 0.1 µM.
Assay [3] has the same target. To be noted: at 1 µM.
The target of assay [4] is Cyclin-dependent kinase 1 (Homo sapiens) (UniProt P06493). As to conditions: at 0.1 µM.
Assay [5] has the same target. As to conditions: at 1 µM.
Assay [6] concerns the target Cyclin-dependent kinase 2 (Homo sapiens) (UniProt P24941). As to conditions: at 0.1 µM.
The target is the same in assay [7]. As to conditions: at 1 µM.
Assay [8] has the same target. As to conditions: at 0.1 µM. The source holds these as a separate data set.
For assay [9] the target is unchanged. As to conditions: at 1 µM. This is another data set of the same source.
The target in assay [10] is T1, CDK3/Cyclin E (Homo sapiens) (UniProt P24864+Q00526). To be noted: at 0.1 µM.
In assay [11] the target is T1, CDK3/Cyclin E (Homo sapiens). As to conditions: at 1 µM.
Assay [12] concerns the target Cyclin-dependent kinase 4 (Homo sapiens) (UniProt P11802). To be noted: at 0.1 µM.
Assay [13] shares this target. As to conditions: at 1 µM.
The target in assay [14] is Cyclin-dependent kinase 5 (Homo sapiens) (UniProt Q00535). As to conditions: at 0.1 µM.
Assay [15] has the same target. As to conditions: at 1 µM.
The target of assay [16] is Cyclin-dependent kinase 6 (Homo sapiens) (UniProt Q00534). As to conditions: at 0.1 µM.
For assay [17] the target is unchanged. To be noted: at 1 µM.
Assay [18] deals with Dual specificity protein kinase CLK2 (Homo sapiens) (UniProt P49760). To be noted: at 0.1 µM.
Assay [19] shares this target. As to conditions: at 1 µM.
For assay [20], the target named is Dual specificity protein kinase CLK3 (Homo sapiens) (UniProt P49761). As to conditions: at 0.1 µM.

Broadly, the inhibition is the drop in the measured response relative to a control, in per cent.

Structures are written as SMILES.

Sequence of Cyclin-dependent kinase 1 (Homo sapiens) (P06493 whole entry, looked up): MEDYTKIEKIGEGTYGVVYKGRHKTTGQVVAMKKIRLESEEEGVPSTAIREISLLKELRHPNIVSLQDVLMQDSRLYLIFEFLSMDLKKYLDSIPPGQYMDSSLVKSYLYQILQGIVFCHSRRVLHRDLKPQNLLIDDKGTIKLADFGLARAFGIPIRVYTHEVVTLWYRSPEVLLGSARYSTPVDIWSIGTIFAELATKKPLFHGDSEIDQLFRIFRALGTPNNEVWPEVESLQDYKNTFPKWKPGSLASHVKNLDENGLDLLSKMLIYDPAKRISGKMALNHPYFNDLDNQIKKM
Sequence of Dual specificity protein kinase CLK2 (Homo sapiens) (P49760 whole entry, looked up): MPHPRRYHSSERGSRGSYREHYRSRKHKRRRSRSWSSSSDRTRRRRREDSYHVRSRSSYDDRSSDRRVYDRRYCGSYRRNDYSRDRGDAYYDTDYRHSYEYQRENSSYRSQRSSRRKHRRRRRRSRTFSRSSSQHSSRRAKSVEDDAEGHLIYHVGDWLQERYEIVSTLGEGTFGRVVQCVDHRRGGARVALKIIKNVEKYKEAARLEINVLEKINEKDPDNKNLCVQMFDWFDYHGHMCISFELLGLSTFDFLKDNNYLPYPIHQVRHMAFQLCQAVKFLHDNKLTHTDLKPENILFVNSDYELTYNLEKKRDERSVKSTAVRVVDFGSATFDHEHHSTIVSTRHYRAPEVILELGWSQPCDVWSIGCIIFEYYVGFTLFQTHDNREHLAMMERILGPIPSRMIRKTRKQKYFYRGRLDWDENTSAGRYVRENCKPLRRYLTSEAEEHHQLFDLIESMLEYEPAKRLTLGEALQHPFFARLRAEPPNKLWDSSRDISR
T1 sequence (P24864 whole entry, looked up): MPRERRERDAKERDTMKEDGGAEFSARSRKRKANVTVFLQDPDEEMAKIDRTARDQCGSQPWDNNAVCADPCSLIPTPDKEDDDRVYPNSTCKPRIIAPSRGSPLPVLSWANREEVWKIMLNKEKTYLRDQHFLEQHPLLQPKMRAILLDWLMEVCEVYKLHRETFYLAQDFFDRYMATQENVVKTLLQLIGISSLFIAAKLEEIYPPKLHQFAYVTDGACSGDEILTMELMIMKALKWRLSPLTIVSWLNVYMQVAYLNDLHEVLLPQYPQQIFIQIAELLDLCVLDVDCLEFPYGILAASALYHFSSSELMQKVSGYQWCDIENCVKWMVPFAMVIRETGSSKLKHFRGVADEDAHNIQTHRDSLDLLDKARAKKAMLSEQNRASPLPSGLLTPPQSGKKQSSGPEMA
T1 sequence (Q00526 whole entry, looked up): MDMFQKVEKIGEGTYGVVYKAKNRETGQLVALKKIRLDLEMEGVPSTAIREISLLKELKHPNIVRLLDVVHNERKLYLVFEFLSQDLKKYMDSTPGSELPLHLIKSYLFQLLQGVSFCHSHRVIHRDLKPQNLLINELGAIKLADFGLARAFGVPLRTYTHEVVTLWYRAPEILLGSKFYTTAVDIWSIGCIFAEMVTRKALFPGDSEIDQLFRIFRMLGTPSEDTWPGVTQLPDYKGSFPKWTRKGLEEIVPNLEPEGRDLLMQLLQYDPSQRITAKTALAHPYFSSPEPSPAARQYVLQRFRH
Sequence of Casein kinase I isoform gamma-3 (Homo sapiens) (Q9Y6M4 whole entry, looked up, canonical isoform): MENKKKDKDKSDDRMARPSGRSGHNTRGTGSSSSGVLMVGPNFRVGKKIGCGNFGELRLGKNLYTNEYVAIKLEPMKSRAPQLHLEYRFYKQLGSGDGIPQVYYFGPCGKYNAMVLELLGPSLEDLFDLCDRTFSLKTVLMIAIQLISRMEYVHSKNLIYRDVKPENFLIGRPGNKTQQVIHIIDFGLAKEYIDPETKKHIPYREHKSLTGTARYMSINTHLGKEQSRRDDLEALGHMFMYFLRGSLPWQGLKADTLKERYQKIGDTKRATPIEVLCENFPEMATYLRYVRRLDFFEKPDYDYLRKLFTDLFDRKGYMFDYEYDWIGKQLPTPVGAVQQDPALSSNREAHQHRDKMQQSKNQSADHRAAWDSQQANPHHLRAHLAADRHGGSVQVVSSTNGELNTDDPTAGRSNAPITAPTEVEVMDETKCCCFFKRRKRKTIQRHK
Sequence of Casein kinase I isoform gamma-2 (Homo sapiens) (P78368 whole entry, looked up, canonical isoform): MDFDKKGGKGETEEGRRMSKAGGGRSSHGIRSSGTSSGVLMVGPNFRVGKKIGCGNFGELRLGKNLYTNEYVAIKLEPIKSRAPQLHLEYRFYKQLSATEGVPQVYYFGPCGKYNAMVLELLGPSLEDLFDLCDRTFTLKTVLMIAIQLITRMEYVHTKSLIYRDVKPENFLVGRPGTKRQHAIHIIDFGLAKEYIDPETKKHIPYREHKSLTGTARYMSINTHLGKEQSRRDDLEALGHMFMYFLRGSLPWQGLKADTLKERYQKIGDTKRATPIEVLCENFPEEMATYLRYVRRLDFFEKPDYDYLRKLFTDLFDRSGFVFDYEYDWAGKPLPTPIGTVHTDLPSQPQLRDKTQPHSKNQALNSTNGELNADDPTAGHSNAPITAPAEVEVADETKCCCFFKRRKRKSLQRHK
Sequence of Dual specificity protein kinase CLK3 (Homo sapiens) (P49761 whole entry, looked up): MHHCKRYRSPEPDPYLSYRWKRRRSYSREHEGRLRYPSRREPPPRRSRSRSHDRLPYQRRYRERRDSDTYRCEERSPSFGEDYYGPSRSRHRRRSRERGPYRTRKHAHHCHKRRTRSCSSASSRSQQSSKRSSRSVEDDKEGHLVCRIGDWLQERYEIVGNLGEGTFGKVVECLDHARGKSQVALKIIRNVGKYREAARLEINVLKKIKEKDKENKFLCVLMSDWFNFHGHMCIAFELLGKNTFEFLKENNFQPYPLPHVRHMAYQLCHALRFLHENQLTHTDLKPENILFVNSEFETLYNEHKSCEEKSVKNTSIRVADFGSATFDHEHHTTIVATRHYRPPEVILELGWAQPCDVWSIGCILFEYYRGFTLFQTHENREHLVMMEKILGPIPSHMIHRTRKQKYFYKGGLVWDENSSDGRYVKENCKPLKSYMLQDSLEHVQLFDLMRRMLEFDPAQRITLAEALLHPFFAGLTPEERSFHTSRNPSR
Sequence of Cyclin-dependent kinase 6 (Homo sapiens) (Q00534 whole entry): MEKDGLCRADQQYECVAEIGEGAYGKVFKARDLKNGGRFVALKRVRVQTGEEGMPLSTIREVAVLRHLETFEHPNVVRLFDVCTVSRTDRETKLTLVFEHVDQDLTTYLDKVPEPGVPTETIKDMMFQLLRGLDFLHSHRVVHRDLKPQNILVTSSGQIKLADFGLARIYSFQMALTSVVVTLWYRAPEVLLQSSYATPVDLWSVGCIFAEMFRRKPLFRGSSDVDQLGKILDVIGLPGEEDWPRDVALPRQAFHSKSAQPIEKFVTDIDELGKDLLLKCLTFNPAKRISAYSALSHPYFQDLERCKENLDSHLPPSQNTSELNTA
Sequence of Cyclin-dependent kinase 5 (Homo sapiens) (Q00535 whole entry, looked up): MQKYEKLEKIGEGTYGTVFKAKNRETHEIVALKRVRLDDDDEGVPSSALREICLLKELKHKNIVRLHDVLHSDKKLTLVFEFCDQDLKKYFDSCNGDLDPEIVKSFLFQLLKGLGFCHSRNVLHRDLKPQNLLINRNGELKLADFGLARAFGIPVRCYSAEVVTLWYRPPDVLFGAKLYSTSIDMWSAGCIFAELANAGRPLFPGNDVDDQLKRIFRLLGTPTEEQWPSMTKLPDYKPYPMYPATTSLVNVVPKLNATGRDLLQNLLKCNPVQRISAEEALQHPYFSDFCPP
Sequence of Cyclin-dependent kinase 4 (Homo sapiens) (P11802 whole entry): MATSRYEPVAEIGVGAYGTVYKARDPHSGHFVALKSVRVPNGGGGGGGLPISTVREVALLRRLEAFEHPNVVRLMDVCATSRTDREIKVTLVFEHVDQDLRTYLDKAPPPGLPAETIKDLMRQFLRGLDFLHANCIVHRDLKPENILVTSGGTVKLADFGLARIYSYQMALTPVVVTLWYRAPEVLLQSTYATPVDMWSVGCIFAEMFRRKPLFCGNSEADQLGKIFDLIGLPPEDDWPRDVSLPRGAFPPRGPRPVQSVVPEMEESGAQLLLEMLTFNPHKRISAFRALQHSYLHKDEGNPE

For `Nc1nc(-c2ccccn2)c(-c2ccc3ncccc3n2)s1`, the inhibition in assay [1] is 10.1%; in assay [2] it was 4%; in assay [3], 17.4%; in assay [4], 0.79%; in [5], 3.13%; in assay [6], 1.62%. Besides, the inhibition in [7] worked out at 1.29%; in assay [8] it was 4.08%; in assay [9], 5.96%; in [10], 2.27%; in assay [11], 0.5%; in [12] it was 3.41%. The inhibition in assay [13] was 4.48%; in assay [14], 1.28%; in assay [15], 2.86%; in assay [16] it was 6.73%; in assay [17] it was 7.75%; in assay [18], -0.01%. The inhibition in assay [19] turned out to be 0.69%; in assay [20] it was 2.95%.
With `COc1cc2ncn(-c3cc(OCc4ccccc4Cl)c(C(N)=O)s3)c2cc1OC`, the inhibition in [1] is 1.68%; in [2], 1.38%; in assay [3], 2.71%; in assay [4] it was 1.92%; in assay [5] it was 6.22%; in assay [6], 1.7%. The inhibition was 6.39% in assay [7]; 2.24% in assay [8]; 5.06% in [9]; 3.11% in [10]; -0.63% in assay [11]; 2.27% in assay [12]. Besides, the inhibition in assay [13] is 5.4%; in [14], 1.51%; in assay [15], 4.46%; in assay [16], -4.1%; in assay [17] it was 0.43%; in assay [18], 1.87%. The values for the inhibition in assay [19] and in [20] were 3.23% and 1.33%, respectively.
For `Cn1cc(C=C2C(=O)Nc3cccnc32)c2ccccc21`, the inhibition in assay [1] was determined as 3.63%; in assay [2], 1.67%; in assay [3], 5.3%; in assay [4], 4.27%; in assay [5] it was 7.4%; in assay [6], 2.66%. For the same compound, the inhibition in assay [7] worked out at 3.89%; in [8], 7.44%; in [9], 8.9%; in assay [10] it was 10.7%; in [11] it was 3.36%; in assay [12], 4.89%. For the same compound, the inhibition stood at 11% in assay [13]; 5.57% in [14]; 7.28% in [15]; 1.04% in [16]; 8.56% in assay [17]; 3.28% in assay [18]. The inhibition was 13.7% in assay [19] and 0.62% in [20].
As for `CS(=O)(=O)CCN(CC#N)Cc1ccc(-c2ccc3ncnc(Nc4ccc(OCc5cccc(F)c5)c(Cl)c4)c3c2)o1`, the inhibition in assay [1] was -2.18%; in [2] it was -1.66%; in [3], -4.35%; in assay [4], -3.13%; in [5] it was -3.04%; in assay [6] it was -1.63%. The inhibition in [7] is -2.87%; in assay [8], -2.44%; in assay [9] it was -4.09%; in assay [10], -2.24%; in assay [11] it was -2.66%; in [12] it was -2.96%. For the same compound, the inhibition in assay [13] was -1.43%; in assay [14] it was -3.58%; in [15], -2.47%; in [16], -5.97%; in assay [17] it was -4.69%; in [18], 1.05%. For the same compound, the inhibition in [19] was 0.64%; in [20], -3.63%.
As for `CN1CCC(C(=O)Nc2n[nH]c3nnc(-c4ccccc4)cc23)CC1`, the inhibition in [1] was 6.16%; in assay [2], 2.15%; in assay [3], 4.71%; in assay [4], 1.44%; in assay [5] it was 9.39%; in assay [6] it was 1.83%. In addition, the inhibition in assay [7] was determined as 5.99%; in [8] it was 5.55%; in [9] it was 7.79%; in assay [10], 5.12%; in assay [11], 5.97%; in [12], 8.86%. Further, the inhibition in assay [13] amounted to 29.4%; in [14] it was 1.11%; in assay [15] it was 3.61%; in assay [16], 7.11%; in [17], 21.4%; in [18], 1.34%. The inhibition in assay [19] amounted to 2.3%; in assay [20] it was 1.91%.
With `Cc1cccc(-c2n[nH]cc2-c2ccc3ncccc3n2)n1`, the inhibition in [1] was found to be 0.49%; in assay [2] it was 0.08%; in [3] it was 1.59%; in assay [4], 0.3%; in assay [5], 2.06%; in assay [6] it was 0.57%. Moreover, the inhibition in assay [7] is -1.61%; in assay [8] it was 0.23%; in assay [9], 0.63%; in assay [10] it was 0.85%; in [11], -2.25%; in [12], -0.55%. For the same compound, the inhibition in assay [13] was 2.39%; in [14], -0.23%; in [15], 0.38%; in assay [16], -3.86%; in [17], 0.55%; in assay [18], -0.31%. Further, the figures for the inhibition in [19] and in [20] were 3.44% and 0.37%, respectively.
`Cc1ccc(NC(=O)c2ccnc(N3CCCC3)c2)cc1-c1ccc(C(=O)NCC2CC2)cc1`: the inhibition in assay [1] is 2.39%; in assay [2], 0.96%; in assay [3], 2.49%; in assay [4] it was -0.58%; in assay [5], 2.14%; in [6], -0.92%. Moreover, the inhibition is 2.88% in [7]; 6.57% in assay [8]; 6.44% in assay [9]; 9.73% in assay [10]; -0.38% in assay [11]; 0.83% in [12]. Further, the inhibition in assay [13] was 4.63%; in assay [14] it was 2.54%; in assay [15], 3.21%; in assay [16], -7.97%; in assay [17], -0.52%; in [18], 3.05%. Moreover, the inhibition was 1.8% in assay [19] and -1.85% in assay [20].
For the compound `CNC(=O)c1cncc(/C=C/c2c(Cl)cccc2Cl)c1`, the inhibition is 7.62% in assay [1]; 1.61% in assay [2]; 4.59% in assay [3]; -1.13% in assay [4]; -0.82% in assay [5]; 0.92% in assay [6]. The inhibition in assay [7] was -0.22%; in assay [8], -0.41%; in assay [9], 3.85%; in assay [10], -4.75%; in [11], -3.08%; in assay [12] it was 0.86%. In addition, the inhibition in assay [13] was 3.96%; in assay [14], -2.57%; in [15], -0.63%; in assay [16] it was -5.76%; in assay [17], -5.69%; in assay [18], 2.47%. Besides, the figures for the inhibition in assay [19] and in assay [20] were 5.66% and -3.56%, respectively.
`COc1cc2ncn(-c3cc(OCc4ccccc4C(F)(F)F)c(C(N)=O)s3)c2cc1OC`: the inhibition in assay [1] is 1.15%; in [2], -0.01%; in assay [3], 1.63%; in [4], -4.16%; in [5] it was -1.4%; in assay [6], -2.45%. Besides, the inhibition in assay [7] was 1.5%; in [8], 0.41%; in assay [9], 4.83%; in assay [10], -1.21%; in assay [11], -0.14%; in assay [12] it was -1.16%. Also, the inhibition was 1.16% in [13]; -3.58% in [14]; -1.09% in assay [15]; -3.21% in assay [16]; -1.7% in [17]; 1.94% in assay [18]. The results for the inhibition in assay [19] and in [20] were 6.82% and -2.62%, respectively.
For `COc1cc(C=NNc2ncnc3c2cnn3-c2ccccc2)ccc1O`, the inhibition was determined as 18.1% in assay [1]; 1.55% in assay [2]; 5.99% in [3]; 6.11% in [4]; 35.8% in assay [5]; 6.03% in [6]. The inhibition in assay [7] was determined as 42.1%; in assay [8] it was 2.88%; in assay [9], 13.7%; in assay [10], 2.09%; in [11], 12.7%; in [12], 3.09%. For the same compound, the inhibition in assay [13] came to 18.6%; in assay [14], 4%; in [15], 24.5%; in [16], 4.2%; in assay [17], 21.7%; in assay [18], 3.39%. For the same compound, the inhibition in [19] worked out at 9.02%.
In the case of `CCc1cccc(NC(=O)Nc2ccc(Oc3ccc4nc(NC(=O)OC)[nH]c4c3)cc2)c1`, the inhibition in assay [1] was 0.48%; in assay [2] it was 0.13%; in [3], 2.93%; in assay [4], -1.03%; in assay [5] it was 0.5%; in [6], 0.71%. For the same compound, the inhibition is 1.95% in assay [7]; 3.03% in assay [8]; -0.35% in [9]; 1.01% in assay [10]; -1.16% in [11]; 0.97% in assay [12]. For the same compound, the inhibition in assay [13] is 1.5%; in assay [14], -0.16%; in assay [15], -0.09%; in assay [16], 7.42%; in assay [17], 1.51%; in [18], 0.09%. Besides, the inhibition in assay [19] stood at 1.38%; in [20], 0.3%.
As for `CCn1c(-c2nonc2N)nc2cncc(C(=O)N3CCNCC3)c21`, the inhibition in [1] turned out to be 4.57%; in assay [2] it was 3.46%; in assay [3], 3.18%; in assay [4], 2.63%; in assay [5] it was 1.24%; in assay [6], 3.94%. In addition, the inhibition in [7] was 2.62%; in [8] it was 3.71%; in assay [9], 3.23%; in assay [10], -1.18%; in [11] it was 0.54%; in assay [12] it was 2.78%. Also, the inhibition was 3.57% in [13]; 0.79% in assay [14]; 1.06% in assay [15]; -0.98% in assay [16]; 3.06% in [17]; 2.04% in assay [18]. Also, the figures for the inhibition in [19] and in assay [20] were 5.8% and 2.42%, respectively.
As to `COc1ccc(-c2nn3ncccc3c2-c2ccnc(Nc3ccc(Cl)c(C(F)(F)F)c3)n2)cc1`, the inhibition is 1.48% in [1]; 2.03% in assay [2]; 0.7% in assay [3]; 0.45% in assay [4]; 0.2% in assay [5]; 1.46% in assay [6]. For the same compound, the inhibition is -2.2% in [7]; 1.44% in assay [8]; 1.76% in assay [9]; 1.87% in assay [10]; -0.57% in assay [11]; 1.13% in assay [12]. The inhibition in assay [13] is 2.09%; in assay [14], 0.45%; in assay [15], 0.19%; in [16] it was 0.68%; in [17], 1.73%; in assay [18], 0.95%. Moreover, the inhibition came to 1.59% in assay [19] and 1.77% in assay [20].
